pPAFAH inh = pPAFAH enzyme inhibitors, primary screen, biochemical, fluorescence polarization, human; Platelet-activating factor acetylhydrolase (Homo sapiens), Q13093; recombinant pPAFAH, FP-rhodamine probe fluorescence polarization; inhibition, % at 3.39 µM; hit rate 1.5% among 330,000; AID 463082, 2010;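 active = inhibition above the mean inhibition across the screen plus 3 SD, cut at about 25% in these data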;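 note: inhibitors block binding of the rhodamine activity-based probe so polarization drops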
PAFAH1B2 inh = PAFAH1B2 enzyme inhibitors, primary screen, biochemical, fluorescence polarization, human | Platelet-activating factor acetylhydrolase IB subunit alpha2 (Homo sapiens), P68402 | recombinant PAFAH1B2, FP-rhodamine activity probe | hit rate 1.2% among 340,000 | AID 492953, 2010 | inhibition, % at 3.39 µM;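 active = inhibition above the mean of all tested compounds plus 3 SD, cut at about 24% in these data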
PAFAH1B3 FP inh = PAFAH1B3 enzyme inhibitors, primary screen, biochemical, fluorescence polarization, human; recombinant PAFAH1B3, FP-rhodamine probe; inhibition, % at 3.39 µM; hit rate 0.28% among 340,000; AID 492972, 2010;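 active = inhibition above the screen-wide average of all tested compounds plus 3 SD, cut at about 25% in these data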
PAFAH2 FP inh = PAFAH2 enzyme inhibitors, primary screen, biochemical, fluorescence polarization, human | Platelet-activating factor acetylhydrolase 2, cytoplasmic (Homo sapiens), Q99487 | recombinant PAFAH2, FP-rhodamine activity probe | inhibition, % at 3.39 µM | hit rate 0.99% among 340,000;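 active = inhibition above the mean over all tested compounds plus 3 SD, cut at about 30% in these data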;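 note: inhibitors block probe labeling of enzyme so polarization drops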
PP1 counter = PP1-alpha phosphatase inhibitors, primary screen, counter-screen for PP5 inhibitor project, biochemical, fluorescence, OMFP substrate, single point; Serine/threonine-protein phosphatase PP1-alpha catalytic subunit (Homo sapiens), P62136; purified PP1alpha; inhibition, % at 6.7 µM; hit rate 0.9% among 320,000; AID 2235, 2010;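 active = inhibition above the mean inhibition of all tested compounds plus 3 SD, computed separately for each screening campaign, cut at about 15% in these data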
Target sequence (P62136 whole entry, looked up): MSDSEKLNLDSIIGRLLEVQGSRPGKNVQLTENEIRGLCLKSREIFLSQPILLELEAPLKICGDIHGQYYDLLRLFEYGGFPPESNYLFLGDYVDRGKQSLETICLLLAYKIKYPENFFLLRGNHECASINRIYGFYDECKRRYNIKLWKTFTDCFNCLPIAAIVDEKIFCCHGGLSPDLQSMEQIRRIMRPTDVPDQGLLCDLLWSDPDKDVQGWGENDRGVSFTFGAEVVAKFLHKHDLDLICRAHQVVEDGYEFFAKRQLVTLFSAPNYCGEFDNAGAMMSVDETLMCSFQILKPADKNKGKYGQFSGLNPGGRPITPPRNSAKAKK
PP5 primary = PP5 phosphatase inhibitors, primary screen, biochemical, fluorescence | purified PP5c, OMFP substrate fluorescence | AID 1987, 2009 | inhibition, % at 6.7 µM | hit rate 0.18% among 320,000 | Serine/threonine-protein phosphatase 5 (Homo sapiens), P53041;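 active = inhibition above the campaign's mean inhibition across all tested compounds plus 3 SD, cut at about 9.5% in these data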
pPAFAH FP conf = pPAFAH (PLA2G7) enzyme inhibitors, confirmation, biochemical, fluorescence polarization, human; inhibition, % at 3.39 µM; recombinant pPAFAH, FP-Rh probe fluorescence polarization; AID 463230, 2010; hit rate 72% among 2,300; shares compounds with pPAFAH inh;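 active = mean inhibition of the triplicate above the hit cutoff set for the earlier primary screen, cut at about 25% in these data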
Each line names hits and unclear results; the compound was inactive in the other large screens (follow-up assays come after a bar, where shown). Shown are actives, neighbours in structure and some others; about 3.4% of the full set was active somewhere.

O=C(CS(=O)(=O)Cc1ccccc1)NCc1ccccc1Cl	none
CCN(CC(=O)Nc1ccccc1C(F)(F)F)C(=O)c1oc2ccc(OC)cc2c1C	none
Cc1ccc(N=Nc2ccc(O)c3ncccc23)cc1	pPAFAH inh 35 | pPAFAH FP conf inactive
O=C(Nc1cc(S(=O)(=O)N2CCOCC2)ccc1O)c1ccc(NS(=O)(=O)c2ccc(Cl)s2)cc1	pPAFAH inh 45 | pPAFAH FP conf 45
O=C(NNC(=O)C1CCN(S(=O)(=O)c2ccc(Cl)cc2)CC1)c1ccc(S(=O)(=O)N2CCCCC2)cc1	none
COCCN1C=C2C(=O)C(C)(OC(=O)CCC(=O)OC)C(=O)C(Br)=C2C=C1c1ccc(OC)cc1 (stereo unspecified)	none
N#C/C(=N\Nc1ccc(Cl)c(Cl)c1)C(=O)C1CC1	pPAFAH inh 41 (no result: PAFAH1B2 inh, PAFAH1B3 FP inh, PAFAH2 FP inh) | pPAFAH FP conf 40
Cn1nc(C(=O)NCc2ccc(F)cc2)cc1C(=O)NCc1ccc(F)cc1	none (no result: pPAFAH inh, PP1 counter, PP5 primary)
Cc1ccc(C(=O)NNC(=O)CCCN2C(=O)/C(=C/c3ccccc3Cl)SC2=S)cc1	pPAFAH inh 46 | pPAFAH FP conf 53
O=C(O)COc1cccc(/C=C2/SC(=S)N(Cc3ccccc3)C2=O)c1	pPAFAH inh 40 | pPAFAH FP conf 33
CCOC(=O)c1cc(CC)sc1NC(=O)COC	none
O=C(COC(=O)c1ccc([N+](=O)[O-])cc1)NCCC1=CCCCC1	none (no result: PP1 counter, PP5 primary)
Cc1ccc(NC(=S)NNc2ccc(C(=O)O)cc2[N+](=O)[O-])cc1C	pPAFAH inh 35 | pPAFAH FP conf 39
COc1ccc(CCNC(=O)C2CCN(S(=O)(=O)c3ccc(Cl)cc3)CC2)cc1OC	none
Cc1cccc(C(=O)OCC(=O)Nc2ccc3c(c2)OCCO3)c1O	none
CC(C)=CCc1c2c(c(O)c3c(=O)c4c(oc13)-c1cc(O)c(O)cc1OC4C=C(C)C)C=CC(C)(C)O2 (stereo unspecified)	pPAFAH inh 37 (no result: PAFAH1B2 inh, PAFAH1B3 FP inh, PAFAH2 FP inh) | pPAFAH FP conf 52
Cc1c(C)[n+](=O)c(C)c(C)n1[O-]	none (no result: pPAFAH inh, PP1 counter, PP5 primary)
Cc1cc(C)c(Nc2cc(S(=O)(=O)O)c(N)c3c2C(=O)c2ccccc2C3=O)c(C)c1	pPAFAH inh 89, PAFAH1B2 inh 63, PAFAH1B3 FP inh 46, PAFAH2 FP inh 83, PP1 counter 25 | pPAFAH FP conf 92
CC(C)(C)N(Cc1ccc2c(c1)OCO2)C(=O)/C=C\S(=O)c1ccccc1 (stereo unspecified)	none (no result: pPAFAH inh, PP1 counter, PP5 primary)
O=C(/C=C/c1ccc(O)c(O)c1)c1ccc(S(=O)(=O)N2CCCCCC2)cc1	pPAFAH inh 50 | pPAFAH FP conf 89
CN(C(=O)CC1C(=O)NCCN1Cc1ccc(F)c(F)c1)C1CCOCC1 (stereo unspecified)	pPAFAH inh 59 | pPAFAH FP conf inactive
O=C(O)c1cc(Cl)c2c(c1)[C@@H]1C=CC[C@@H]1[C@H](c1ccc(S(=O)(=O)N3CCOCC3)cc1)N2	pPAFAH inh 46, PAFAH2 FP inh 41 | pPAFAH FP conf inactive
CNC(=O)c1ccccc1NC(=O)C1CC(=O)N(C(C)C)C1 (stereo unspecified)	none
Cc1cc(C(=O)N/N=C2\CC(=O)CC(C)(C)C2)c(C)n1-c1ccccc1	pPAFAH inh 37 | pPAFAH FP conf 34
O=C(O)c1ccc(N/N=C/c2ccc(-c3ccccc3Cl)o2)cc1	pPAFAH inh 45 | pPAFAH FP conf inactive
Cc1ccc(NC(=O)COC(=O)CCC(=O)c2cccs2)cc1S(=O)(=O)N1CCOCC1	none
CC(NC(=O)C(Cc1ccccc1)=NO)c1ccccc1 (stereo unspecified)	none (no result: pPAFAH inh, PP1 counter, PP5 primary)
O=[N+]([O-])c1ccc(Cl)c2c1C1C=CCC1C(c1ccccn1)N2 (stereo unspecified)	pPAFAH inh 37 | pPAFAH FP conf inactive
Cc1ccccc1Cc1c(C)nc2nc(SCC(=O)NCc3ccco3)nn2c1C	none
CCO/C(C)=C1/SC(=S)NC1=O	none
O=C(O)CN1C(=O)/C(=C\c2cc(Br)ccc2OCc2ccc(F)cc2)SC1=S	pPAFAH inh 51, PAFAH2 FP inh 50, PP1 counter 17 | pPAFAH FP conf 63
COc1ccc(-c2cc(=O)oc3c(O)c(O)ccc23)cc1	pPAFAH inh 43 | pPAFAH FP conf 80
CC(=O)Nc1ccc(S(=O)(=O)N2CCC(C(=O)O)(c3ccccc3)CC2)cc1	none

Screens from PubChem BioAssay.
